Results: PubChem BioAssay (NCATS)
Inconclusive results are not listed. The source made the active and inactive calls. Calls follow the shape of the dose curve; as a rule, active = well fitted curve in the direction sought with a large enough effect; inconclusive = small, poorly fitted or top-dose-only effect, or another doubt; inactive = no such curve, though single readings can be large; an effect the other way counts as inactive or inconclusive.

What was measured:
[1] = Quantitative High-Throughput drug screen in 47 multiple myeloma cell lines against the NCATS MIPE library collection: ARD_JJKsccE7 cell viability assay (AID 1918929)
Method in brief: (§1)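 qHTS of the MIPE 4.0 collection: 500 myeloma cells/well, 48 h drug exposure at 37C in 5% CO2, then CellTiter-Glo for 5 min at room temperature before luminescence reading.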

[2] = Quantitative High-Throughput drug screen in 47 multiple myeloma cell lines against the NCATS MIPE library collection: Karpas620_DSMZ cell viability assay (AID 1918959); also: nearly all actives have a fitted effect of over 30% in size
Method in brief: (§2)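 We plated 500 myeloma cells per well, pinned in MIPE 4.0 compounds, and incubated for 48 hours at 37C. ATP was then quantified with CellTiter-Glo, with DMSO and media-only wells defining 100% and 0%.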

[3] = Quantitative High-Throughput drug screen in 47 multiple myeloma cell lines against the NCATS MIPE library collection: KMM1_JCRB cell viability assay (AID 1918960); also: nearly all actives have a fitted effect of over 30% in size
Method in brief: (§3)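 Viability screen: myeloma cells (500/well) incubated 48 h at 37 °C, humidified 5% CO2, with pinned library compounds; CellTiter-Glo added, luminescence read; DMSO wells set 100%, medium-only wells 0%.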

[4] = Quantitative High-Throughput drug screen in 47 multiple myeloma cell lines against the NCATS MIPE library collection: KHM11_PLB cell viability assay (AID 1918962); also: nearly all actives have a fitted effect of over 35% in size
Method in brief: as §2

[5] = Quantitative High-Throughput drug screen in 47 multiple myeloma cell lines against the NCATS MIPE library collection: JIM3_ECACC cell viability assay (AID 1918963; also: nearly all actives have a fitted effect of over 35% in size)
Method in brief: as §2

[6] = Quantitative High-Throughput drug screen in 47 multiple myeloma cell lines against the NCATS MIPE library collection: JJN3_DSMZ cell viability assay (AID 1918966; also: nearly all actives have a fitted effect of over 50% in size)
Method in brief: as §1

[7] = Quantitative High-Throughput drug screen in 47 multiple myeloma cell lines against the NCATS MIPE library collection: Karpas417_ECACC cell viability assay (AID 1918961); conditions: Karpas417 myeloma viability, CellTiter-Glo ATP luminescence, 48 h; viability (% of DMSO): at 45.8 µM (top of the series)
Method in brief: (§4)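 Viability readout: CellTiter-Glo luminescence following 5 min room-temperature incubation with reagent. Prior exposure: 48 h, 37C, humidified 5% CO2, 500 cells per well.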

[8] = Quantitative High-Throughput drug screen in 47 multiple myeloma cell lines against the NCATS MIPE library collection: INA6_PLB cell viability assay (AID 1918965; also: nearly all actives have a fitted effect of over 55% in size)
Method in brief: as §4

[9] = Quantitative High-Throughput drug screen in 47 multiple myeloma cell lines against the NCATS MIPE library collection: JIM1_ECACC cell viability assay (AID 1918964)
Method in brief: as §1

[10] = Quantitative High-Throughput drug screen in 47 multiple myeloma cell lines against the NCATS MIPE library collection: ARP1_JJKsccF8 cell viability assay (AID 1918928; also: nearly all actives have a fitted effect of over 40% in size)
Method in brief: as §3

Measured: Potency
Potency is read from the fitted curve at half-maximal effect.

COc1cc2c(cc1OC)CN(CCc1ccc(NC(=O)c3cc(OC)c(OC)cc3NC(=O)c3cnc4ccccc4c3)cc1)CC2
active: [4] 20.9 µM | [5] 23.5 µM | [6] 0.526 µM
inactive: [1] | [2] | [3]

Cc1cnc(C(=O)O)c[n+]1[O-]
not listed: [6] | [9] | [10]
inactive: all other assays above

CC1CCC(C(=O)N(c2cc(C#CC(C)(C)C)sc2C(=O)O)C2CCC(O)CC2)CC1 (configuration not stated)
inactive: [1] | [2] | [3] | [9]
active: [8] 26.4 µM | [6] 18.7 µM

CS(=O)c1ccc(-c2nc(-c3ccc(F)cc3)c(-c3ccncc3)[nH]2)cc1 (configuration not stated)
active: [1] 42.9 µM | [2] 34 µM | [3] 34 µM | [7] 3.82 µM | [9] 34 µM | [6] 2.15 µM

COc1cccc(-c2cc(=O)c3ccccc3o2)c1N
active: [4] 5.26 µM | [5] 3.72 µM
inactive: [1] | [2] | [3]

NC(=O)c1cccc(-c2cc(Nc3ccc(OC(F)(F)F)cc3)ncn2)c1
active: [1] 14.8 µM | [2] 26.4 µM | [3] 14.8 µM | [4] 14.8 µM | [5] 18.7 µM | [8] 14.8 µM

COCCCCC(=NOCCN)c1ccc(C(F)(F)F)cc1
inactive: [1] | [2] | [3] | [5]

CCn1cc(C(=O)O)c(=O)c2ccc(C)nc21
inactive: [1] | [2] | [3] | [5]

O=c1cc(-c2ccc(O)cc2)oc2cc(O)cc(O)c12
active: [10] 20.9 µM | [6] 3.32 µM

O=C(NCc1ccncc1)C12C[C@H]3C[C@@H](C1)CC(c1ccc(Cl)cc1)(C3)C2
inactive: [4]
active: [1] 18.7 µM | [2] 9.35 µM | [3] 23.5 µM | [5] 23.5 µM | [9] 13.2 µM | [8] 20.9 µM

COc1cc2ncnc(-n3nc(-c4ccccn4)nc3N)c2cc1OC
active: [1] 0.743 µM | [2] 0.418 µM | [3] 1.05 µM | [7] 0.132 µM | [4] 5.9 µM | [5] 8.33 µM | [6] 4.69 µM

COc1ccc2c(Oc3ccc(NC(=O)c4c(C)n(CC(C)(C)O)n(-c5ccccc5)c4=O)cc3F)ccnc2c1
inactive: [7]
active: [1] 20.9 µM | [2] 23.5 µM | [6] 8.33 µM

C[C@H](NC(=O)c1sccc1OCc1ccc(Cl)cc1)c1ccccc1
active: [8] 26.4 µM
inactive: [1] | [2] | [3]

CN[C@@H](C)C(=O)N[C@H]1CN(C(=O)CC(C)C)CC[C@H]2CC[C@@H](C(=O)NC(c3ccccc3)c3ccccc3)N2C1=O
active: [1] 7.43 µM | [2] 1.18 µM | [5] 9.35 µM | [8] 8.33 µM

CC[C@H]1OC(=O)[C@H](C)C(=O)[C@H](C)[C@@H](O[C@H]2O[C@H](C)C[C@H](N(C)C)[C@@H]2O)[C@](C)(OC)C[C@@H](C)C(=O)[C@H](C)[C@H]2N(CCCCn3cnc(-c4cccnc4)c3)C(=O)O[C@]12C
active: [3] 3.72 µM
inactive: [1] | [2] | [4] | [5]

NC(=O)[C@@H](CCC(F)(F)F)N(Cc1ccc(-c2ncon2)cc1F)S(=O)(=O)c1ccc(Cl)cc1
inactive: [1] | [2] | [4]
active: [8] 26.4 µM

CC(=O)N(C)C1(c2ccccc2)CCN(CCC[C@]2(c3ccc(Cl)c(Cl)c3)CCCN(C(=O)c3ccccc3)C2)CC1
active: [1] 20.9 µM | [2] 16.6 µM | [3] 14.8 µM | [4] 16.6 µM | [5] 20.9 µM | [8] 10.5 µM | [6] 18.7 µM

NC(=O)c1cnc(-c2ccc(C3(N)CCC3)cc2)c(-c2ccccc2)c1
active: [10] 8.33 µM | [8] 10.5 µM

COC1CCC(N(C(=O)C2CCC(C)CC2)c2cc(C3=CCCCC3)sc2C(=O)O)CC1 (configuration not stated)
inactive: [1] | [2] | [3]
active: [8] 23.5 µM

N#CC(=C(N)Sc1ccccc1N)C(C#N)=C(N)Sc1ccccc1N
active: [1] 20.9 µM | [2] 16.6 µM | [3] 18.7 µM | [4] 0.662 µM | [5] 18.7 µM | [8] 16.6 µM

CC1(C)O[C@H]2C[C@@H]3[C@H]4CCC5=CC(=O)C=C[C@]5(C)[C@@]4(F)[C@@H](O)C[C@]3(C)[C@]2(C(=O)CO)O1
active: [1] 0.0037 µM | [7] 0.0118 µM
inactive: [2] | [3] | [5] | [8] | [6]
